# Six1-Eya2 blk = qHTS Assay for Inhibitors of the Six1/Eya2 Interaction. 360,000 tested, 0.56% active. AlphaScreen GST-Six1/His-Eya2 binding, biochemical; active compounds read low. Homeobox protein SIX1 (Homo sapiens) + Protein phosphatase EYA2 (Homo sapiens), …. AID 651725, 2012. activity change, % (concentration not given with the values); in the data active = activity change below about -65%; inconclusive = mostly about -30% to -63%
#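 Homogeneous AlphaScreen proximity assay pairing GST-Six1 with His-tagged Eya2 (added as 5X mix: 250 nM and 500 nM) in 50 mM Tris pH 8.0, 300 mM NaCl, 1 mM TCEP. Glutathione donor and nickel acceptor beads; 1 h, 37 °C, dark.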
# B2AR arrestin = qHTS assay of beta-arrestin-biased ligands of beta2-adrenergic receptor; Beta-2 adrenergic receptor (Homo sapiens), P07550; 330,000 tested, 0.02% active; Potency, µM (highest dose often 46.1 µM), most hits filed as activators; beta-arrestin recruitment to beta2AR, cell-based reporter; also: nearly all actives have a fitted effect of over 65% in size
# L3MBTL1 inh-1 = qHTS Assay for the Inhibitors of L3MBTL1. Lethal(3)malignant brain tumor-like protein 1 (Homo sapiens), Q9Y468. AID 485360, 2010. AlphaScreen L3MBTL1–H3K9me1 peptide binding. Potency, µM (titrated, usually from 57.1 µM), hits mostly inhibitors. 230,000 tested, 0.66% active; also: nearly all actives have a fitted effect of over 60% in size
#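 AlphaScreen proximity signal between nickel-chelate acceptor and streptavidin donor beads (final 10 ug/mL) reports binding of 50 nM L3MBTL1 to 75 nM biotin-H3 K9me1 peptide; complex incubated with compounds 30 min at room temperature; cefsulodin titration as control.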
# CtBP-E1A inh = qHTS Assay for Inhibitors of the CtBP/E1A Interaction; AlphaScreen GST-E1A/His-CtBP binding, 1536-well; active compounds read low; activity change, % (no concentration beside the values); 340,000 tested, 0.49% active; in the data active = activity change below about -65%; inconclusive = mostly about -30% to -63%
#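 GST-E1A and His-tagged CtBP (125 nM each as 5X stock) were preincubated with pin-transferred compound for 2 h at 37 °C in the dark, then glutathione donor and nickel acceptor beads were added for 1 h before AlphaScreen reading.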
# Eya2 inh = qHTS Assay for Inhibitors of the Phosphatase Activity of Eya2; Potency, µM (highest dose often 76.9 µM), hits mostly inhibitors; AID 488837, 2010; 330,000 tested, 0.006% active; Protein phosphatase EYA2 (Homo sapiens), O00167; recombinant Eya2, OMFP fluorescence dephosphorylation (OMFP is methylfluorescein phosphate)
# Target sequence (O00167 whole entry, looked up): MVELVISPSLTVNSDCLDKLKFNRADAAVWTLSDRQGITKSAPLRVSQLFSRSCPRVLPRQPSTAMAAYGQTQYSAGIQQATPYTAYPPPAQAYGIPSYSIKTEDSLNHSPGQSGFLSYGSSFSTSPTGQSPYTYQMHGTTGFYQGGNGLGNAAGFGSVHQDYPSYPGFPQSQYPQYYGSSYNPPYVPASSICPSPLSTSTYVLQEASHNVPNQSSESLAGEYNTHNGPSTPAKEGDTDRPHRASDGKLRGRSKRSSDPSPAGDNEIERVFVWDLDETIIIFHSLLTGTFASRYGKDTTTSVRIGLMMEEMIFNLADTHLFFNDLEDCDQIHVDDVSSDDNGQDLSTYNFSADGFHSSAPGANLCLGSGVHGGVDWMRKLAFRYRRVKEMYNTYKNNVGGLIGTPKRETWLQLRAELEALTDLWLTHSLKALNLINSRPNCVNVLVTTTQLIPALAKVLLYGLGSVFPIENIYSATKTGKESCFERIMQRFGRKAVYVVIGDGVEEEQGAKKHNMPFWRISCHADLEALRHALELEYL
#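 Eya2 (0.2 uM) preincubated 10 min at ambient with compound, then OMFP substrate added at 50 uM; 10 min reaction in 50 mM HEPES pH 7.5, 50 mM NaCl, 5 uM MgCl2, 0.05% BSA, 1 mM DTT. Fluorescence read at Ex 485/Em 525 nm.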
# L3MBTL1 inh-2 = qHTS Assay for the Inhibitors of L3MBTL1: Hit Validation | shares compounds with L3MBTL1 inh-1 | L3MBTL1 methyl-lysine binding inhibition, biochemical qHTS | Potency, µM, hits mostly inhibitors | 500 tested, 91% active; also: nearly all actives have a fitted effect of over 70% in size
# AlphaScreen ctr2 = qHTS Assay for the Inhibitors of L3MBTL1: Hit Validationin AlphaScreen Counterscreen; shares compounds with L3MBTL1 inh-1; AlphaScreen counterscreen, signal inhibition; AID 602224, 2012; 500 tested, under 10 active; Potency, µM (series often up to 57.1 µM), actives largely listed as inhibitors
# Hits are given with their value; i = inactive; ? = inconclusive; nt = no result given; [ ] = another dose, or the depositor's remark. Most compounds without a hit are left out; they make up all but 0.9% or so of the library. Unless noted, calls follow the shape of the dose curve; as a rule, active = well fitted curve in the direction sought with a large enough effect; inconclusive = small, poorly fitted or top-dose-only effect, or another doubt; inactive = no such curve, though single readings can be large; an effect the other way counts as inactive or inconclusive.
SMILES,Six1-Eya2 blk,B2AR arrestin,L3MBTL1 inh-1,CtBP-E1A inh,Eya2 inh,L3MBTL1 inh-2,AlphaScreen ctr2
O=C(Oc1ccccc1F)c1ccc2c(=O)n3c(nc2c1)CCC3,i,i,35.5µM,i,i,?,i
COc1ccc(CCN2CC(=O)NC(=O)C2)cc1OC,i,nt,nt,i,nt,nt,nt
O=C(/C=C/c1ccco1)Nc1cc(Cl)ccc1C(=O)O,i,i,28.2µM,i,i,10.6,i
Nc1ccccc1SCC(=O)Nc1ccc2c(c1)OCCO2,i,i,nt,i,i,nt,nt
Cc1ccc(N(Cc2ccccc2)C(=O)c2cc(S(=O)(=O)N3CCOCC3)ccc2C)cc1,i,i,i,i,i,nt,nt
COc1ccc(OC)c(NC(=O)CSc2nc3n[nH]c(C)c3c(=N)n2-c2cccc(Cl)c2C)c1,i,i,nt,i,i,nt,nt
Cc1ccc(/C=c2\sc3nc(-c4ccco4)nn3c2=O)o1,i,i,7.9µM,i,i,17,i
CC(=O)c1c(C)[nH]c(C(=O)OCC(=O)NCCC2=CCCCC2)c1C,i,i,i,i,i,nt,nt
CCc1nc2ccc(C(=O)N(C)CC(=O)Nc3cccc(F)c3)cc2nc1CC,i,i,i,i,i,nt,nt
CC(OC(=O)c1ccc([N+](=O)[O-])o1)C(=O)Nc1nc(-c2ccc(F)c(F)c2)cs1 (stereo unspecified),i,i,i,i,i,nt,nt
O=C(NCc1ccccn1)c1ccc(=O)oc1,-87.4,i,15.8µM,-79.3,i,21.2,i
COCCCNC(=O)/C=C/c1ccc(Cl)cc1Cl,i,i,i,i,i,nt,nt
O=C(O)CCCN1C(=O)/C(=C\c2ccco2)SC1=S,?,i,25µM,i,i,?,i
O=C(O)C1C=CC(C(=O)O)c2ccccc21 (stereo unspecified),i,nt,nt,i,nt,nt,nt
CN1CCN(C(=O)c2cccc(-c3ccc4nncn4c3)c2)CC1,i,nt,nt,i,nt,nt,nt
Nc1cc2c(cc1[N+](=O)[O-])OCO2,i,i,32µM,i,i,8.4,i
COc1cc(/C=C2\CCc3c2nc2ccccc2c3C(=O)O)cc(OC)c1OC,i,i,4µM,nt,i,1.5,i
CCNC(=O)C1CCCN(C(=O)c2ccccc2F)CC1 (stereo unspecified),i,nt,nt,i,nt,nt,nt
C[C@H]1COC[C@@H](C/C=C/c2ccccc2)N1c1ccccc1,i,nt,nt,i,nt,nt,nt
CNC(=O)COC(=O)c1cc(-c2ccco2)nc2ccccc12,i,i,28.2µM,i,i,3.36,i
COc1ccc(S(=O)(=O)N2CCN(C(=O)c3cc4c(s3)CCC4)CC2)cc1,?,i,3.55µM,i,i,3.36,i
Cc1cccc(NC(=O)/C(=C\c2ccc([N+](=O)[O-])o2)NC(=O)c2ccc(Cl)cc2)c1,i,i,28µM,i,i,13,i
CCN1C(=O)/C(=C\c2ccc(-c3cccc(C(=O)OC)c3)o2)SC1=Nc1ccc(C(=O)O)cc1,nt,i,i,nt,i,nt,nt
COc1cccc(CN2CC(C(=O)NCc3ncc(C)[nH]3)CCC2=O)c1 (stereo unspecified),i,i,nt,i,i,nt,nt
Cc1nn(Cc2ccc(C(=O)NC(C)(C)C)o2)c(C)c1Br,i,i,i,i,i,nt,nt
SMILES,Six1-Eya2 blk,B2AR arrestin,L3MBTL1 inh-1,CtBP-E1A inh,Eya2 inh,L3MBTL1 inh-2,AlphaScreen ctr2
CCCN(C(=O)c1cccc(-n2cccc2)c1)c1c(N)n(Cc2ccccc2)c(=O)[nH]c1=O,i,i,10µM,i,i,4.74,i
COc1ccc(NC(=O)C2CCCN(S(=O)(=O)c3ccc4c(c3)CCCN4C(C)=O)C2)cc1 (stereo unspecified),i,i,nt,i,i,nt,nt
Cc1ccnc2nc(C(=O)Nc3nc(-c4ccccn4)cs3)nn12,-91.6,i,14.1µM,-84.7,i,4.23,?
COc1ccc(Cl)cc1NC(=O)COC(=O)c1cc(NS(=O)(=O)c2cccs2)ccc1O,i,i,39.8µM,i,i,?,i
COc1cnc(-c2ccccn2)[nH]c1=O,-91,i,10µM,-94,i,21,i
O=C1NC(=Nc2ccc(O)cc2)S/C1=C\C=C\c1ccco1,i,i,15.8µM,i,i,13.4,i
CCOc1ccc(OCCCC(=O)N2CCN(S(=O)(=O)c3ccc(Cl)cc3)CC2)cc1,i,i,32µM,i,i,27,i
CC(=O)SC1CC2=CC(=O)CC[C@]2(C)C2CC[C@@]3(C)C(CC[C@@]34CCC(=O)O4)C12 (stereo partly specified),nt,nt,nt,nt,i,nt,nt
CCOc1ccc(-c2cc(C(=O)Nc3ccc(C)c(NS(C)(=O)=O)c3)[nH]n2)c(C)c1,i,nt,nt,i,nt,nt,nt
CCCc1nc2sc3c(SCC(=O)NCc4ccco4)ncnc3c2c2c1CCC2,?,i,14µM,?,i,19,i
CC(=O)c1ccccc1NS(=O)(=O)c1cccc2nsnc12,i,i,31.6µM,i,i,26.7,i
O=C(COC(=O)C1CCN(S(=O)(=O)c2cccs2)CC1)c1cc2ccccc2o1,i,i,32µM,i,i,?,i
Oc1c(Br)cc(Br)cc1CNc1cccc2cccnc12,i,i,35.5µM,nt,i,?,i
O=C(O)CN1C(=O)/C(=C/c2ccc(SCc3ccccc3)o2)SC1=S,i,i,2.2µM,i,i,4.7,?
CSCCC(NC(=O)c1ccccc1Cl)C(=O)N1CCN(c2ccccn2)CC1 (stereo unspecified),i,nt,nt,i,nt,nt,nt
COc1cc2c(c(NC(C)=O)c1)N(C(C)=O)CCC2,i,nt,nt,i,nt,nt,nt
O=C(CCCN1C(=O)/C(=C/c2ccco2)SC1=S)Nc1ccccc1C(=O)O,?,i,7.1µM,i,i,3.4,i
Cc1ccc(C)c(N2CCN(C(=O)c3ccc4nc(-c5ccco5)c(-c5ccco5)nc4c3)CC2)c1,i,i,i,i,i,nt,nt
O=C(O)c1cccc(Nc2c3ccccc3nc3ccccc23)c1,i,i,i,nt,i,nt,nt
O=C(CCCOc1ccccc1)N1CCN(S(=O)(=O)c2ccc(Cl)cc2)CC1,i,i,i,i,i,nt,nt
O=[N+]([O-])c1ccc2[nH]c(O)c(N=NC(=S)NCC3CCCO3)c2c1 (stereo unspecified),i,i,i,i,i,nt,nt
